Inconclusive results are not listed. A structure can be active in one record and inactive in another. Activity calls are given as the source filed them. How the source made its calls, unless noted: active means hit-call score of the fitted dose curve at least 0.9, where 1 is the maximum; inconclusive means response in the unintended direction; inactive means score below 0.9.

What is called AC50 is the concentration at which the activity in the assay is half-maximal.

Assay [1] addresses Agonist Androgen Response Element (ARE), AR (gene 367) (UniProt P10275). The assay can be described thus: OT_AR_ARELUC_AG_1440: Odyssey Thera (OT) 24-hour CHO-K1 Luciferase Assay for Agonist Androgen Response Element (ARE) (AID 2283379). Put shortly:
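Seed CHO-K1 cells; dose compounds for 24 h; add D-luciferin plus ATP in PBS; read luminescence. Signal increase relative to vehicle defines agonist activity, with at least 3 replicate wells per sample.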

The target of assay [2] is Estrogen receptor beta (Homo sapiens) (UniProt Q92731). Kind of assay: OT_ER_ERbERb_1440: Odyssey Thera (OT) 24-hour HEK293T Protein-Complementation Assay for Estrogen Receptor-beta/-beta Homodimer (AID 2283380).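 Further: fluorescence gain from ER beta LBD homodimer complementation read by laser scanning cytometry; scored as signal increase over DMSO baseline for both agonists and antagonists.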 An outline of the steps:
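HEK293T cells stably expressing human ER-beta LBD (aa 310-547) PCA homodimer pair, dosed 24 h; formaldehyde-fixed, Draq5-stained. Readout: increase in nuclear (agonist) or nuclear plus cytoplasmic (antagonist) fluorescence intensity versus DMSO, gain-of-signal fitting.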

For assay [3], the target named is Bile acid receptor (Homo sapiens) (UniProt Q96RI1). The assay can be described thus: OT_FXR_FXRSRC1_0480: Odyssey Thera (OT) 8-hour HEK293T Protein-Complementation Assay for Farnesoid X receptor/SRC-1 Co-activator (AID 2283383). Put shortly:
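Human kidney HEK293T cells carried FXR/SRC-1 fragment-complementation constructs. Compounds were added and incubated 8 h. Reporter reassembly upon receptor–co-activator interaction was then quantified by fluorescence, with curves fitted in the positive direction relative to DMSO.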

Assay [4] has the same target. Kind of assay: OT_FXR_FXRSRC1_1440: Odyssey Thera (OT) 24-hour HEK293T Protein-Complementation Assay for Farnesoid X receptor/SRC-1 Co-activator (AID 2283384). Put shortly:
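Compounds are applied to human kidney HEK293T cells expressing bait and prey fused to reporter protein fragments; after 24 h, reconstituted reporter fluorescence is measured. Activity is fitted as signal gain over DMSO.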

Assay [5] has as its target Retinoic acid receptor RXR-alpha (Homo sapiens) (UniProt P19793). Kind of assay: OT_NURR1_NURR1RXRa_0480: Odyssey Thera (OT) 8-hour HEK293T Protein Complementation Assay for Nurr1/retinoid X receptor (RXR) (AID 2283385). An outline of the steps: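 8 h compound exposure, HEK293T; Nurr1/RXRα fragment complementation; fluorescence intensity; positive fitting direction vs DMSO baseline.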

For assay [6] the target is unchanged. Kind of assay: OT_NURR1_NURR1RXRa_1440: Odyssey Thera (OT) 24-hour HEK293T Protein Complementation Assay for Nurr1/retinoid X receptor (RXR) (AID 2283386). Put shortly:
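Interaction of Nurr1 with RXRα brings fused reporter fragments together in human HEK293T cells, restoring a functional reporter. Fluorescence intensity is measured 24 h after chemical treatment, and values are analysed in the positive direction against DMSO.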

The target in assay [7] is Peroxisome proliferator-activated receptor gamma (Homo sapiens) (UniProt P37231). The assay can be described thus: OT_PPARg_PPARgSRC1_0480: Odyssey Thera (OT) 8-hour Protein-Complementation Assay for Peroxisome Proliferator-activated Receptor Gamma / SRC-1 Co-activator (AID 2283387).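 Further: nuclear to cytoplasmic split Venus YFP fluorescence ratio reporting PPARg SRC-1 interaction.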 An outline of the steps:
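Protein-fragment complementation of split Venus YFP reports PPARg/SRC-1 interaction in HEK293T (transfected 48 h before treatment), exposed 8 h. Readout: N/C fluorescence ratio at 488 nm from imaging, Draq5 for segmentation, positive fit relative to DMSO.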

Assay [8] has the same target. The assay can be described thus: OT_PPARg_PPARgSRC1_1440: Odyssey Thera (OT) 24-hour Protein-Complementation Assay for Peroxisome Proliferator-activated Receptor Gamma/ SRC-1 Co-activator (AID 2283388).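 Further: nuclear to cytoplasmic ratio of reconstituted Venus YFP fluorescence in fixed imaged cells.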 An outline of the steps: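 Readout is the 488 nm N/C fluorescence ratio from fixed, Draq5-stained HEK293T cells after 24 h compound exposure. Cells carried transiently transfected PPARg and SRC-1 fused to Venus fragments, transfected 48 h before treatment.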

Assay [9] addresses Estrogen receptor (Homo sapiens) (UniProt P03372). Kind of assay: OT_ERa_GFPERaERE_0120: Odyssey Thera (OT) 2-hour HeLa Transcription Induction Assay for Estrogen Receptor (AID 2283382). Put shortly: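 HeLa, 384-well, 2 h chemical exposure; GFP reporter induction (ERE), fluorescence microscopy; high content image analysis; positive fitting direction vs DMSO.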
Assay [10] in a line: CEETOX_H295R_11DCORT: CeeTox H295R High-throughput Steroidogenesis Assay for 11-Deoxycortisol (11DCORT) (AID 2283432; active means hit-call score of the fitted dose curve at least 0.9, where 1 is the maximum; inactive means score below 0.9;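 on AC50: 11-deoxycortisol secreted into the medium measured by LC-MS/MS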). To be noted: actives raise or lower the signal. An outline of the steps:
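Human adrenal H295R cells were prestimulated with 10 uM forskolin for 48 h, then exposed to test chemical (0.1% DMSO final) for 48 h. Medium 11-deoxycortisol was quantified by MTBE extraction and HPLC-MS/MS; bidirectional fitting relative to DMSO.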

Assay [11] can be described thus: CEETOX_H295R_OHPREG: CeeTox H295R High-throughput Steroidogenesis Assay for OH-Pregnenolone (OHPREG) (AID 2283434; active means hit-call score of the fitted dose curve at least 0.9, where 1 is the maximum; inactive means score below 0.9). To be noted: actives raise or lower the signal. Put shortly:
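Human adrenal H295R cells were prestimulated 48 h with 10 uM forskolin, then exposed 48 h to chemical in 0.1% DMSO. Medium 17alpha-hydroxypregnenolone was quantified by HPLC-MS/MS after MTBE extraction; bidirectional fitting versus DMSO baseline.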

The nature of assay [12]: CEETOX_H295R_OHPROG: CeeTox H295R High-throughput Steroidogenesis Assay for OH-Progesterone (OHPROG) (AID 2283435; active means hit-call score of the fitted dose curve at least 0.9, where 1 is the maximum; inactive means score below 0.9;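 on AC50: 17alpha-hydroxyprogesterone secreted into medium measured by HPLC-MS/MS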). To be noted: actives raise or lower the signal. Put shortly:
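H295R, 10 uM forskolin prestim 48 h; cmpd in 0.1% DMSO 48 h; medium MTBE-extracted, HPLC-MS/MS for OH-progesterone; 7-pt std curve; bidirectional fit vs DMSO; MTT viability, chemicals diluted until viability >/=70%.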

Assay [13] in a line: CEETOX_H295R_CORTISOL: CeeTox H295R High-throughput Steroidogenesis Assay for Cortisol (AID 2283438; active means hit-call score of the fitted dose curve at least 0.9, where 1 is the maximum; inactive means score below 0.9;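 further: cortisol secreted into medium quantified by LC-MS/MS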). As to conditions: actives raise or lower the signal. Put shortly: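 Forskolin 10 uM 48 h prestim → test cmpd in DMSO (0.1% final) 48 h → medium MTBE-extracted → LC-MS/MS cortisol vs 7-pt std curve. Gain/loss of signal fitted vs DMSO. MTT viability in same wells.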
A short description of assay [14]: CEETOX_H295R_ANDR: CeeTox H295R High-throughput Steroidogenesis Assay for Androstenedione (ANDR) (AID 2283436; active means hit-call score of the fitted dose curve at least 0.9, where 1 is the maximum; inactive means score below 0.9). To be noted: actives raise or lower the signal. An outline of the steps: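 H295R human adrenal cells (passages ≤10) were exposed to test chemicals for 48 h; androstenedione in medium was MTBE-extracted and quantified by HPLC-MS/MS against a 7-point standard curve. Bidirectional fitting used DMSO as baseline.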

For assay [15], the target named is human Norepinephrine Transporter (NET), SLC6A2 (gene 6530) (UniProt P23975). The assay can be described thus: NVS_TR_hNET: NovaScreen (NVS) Transporter Assay for human Norepinephrine Transporter (NET) (AID 2283377).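 Further: cell-free membrane protein extracted from CHO cells expressing human NET.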 An outline of the steps:
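Radioligand binding to human NET in cell-free CHO-derived protein preparations, read by filter-based scintillation counting 1 hour after dosing. Loss of signal versus DMSO baseline indicated displacement; primary screening in duplicate at 25 uM, actives then titrated.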

Agonist Androgen Response Element (ARE), AR (gene 367), sequence (P10275 whole entry, looked up): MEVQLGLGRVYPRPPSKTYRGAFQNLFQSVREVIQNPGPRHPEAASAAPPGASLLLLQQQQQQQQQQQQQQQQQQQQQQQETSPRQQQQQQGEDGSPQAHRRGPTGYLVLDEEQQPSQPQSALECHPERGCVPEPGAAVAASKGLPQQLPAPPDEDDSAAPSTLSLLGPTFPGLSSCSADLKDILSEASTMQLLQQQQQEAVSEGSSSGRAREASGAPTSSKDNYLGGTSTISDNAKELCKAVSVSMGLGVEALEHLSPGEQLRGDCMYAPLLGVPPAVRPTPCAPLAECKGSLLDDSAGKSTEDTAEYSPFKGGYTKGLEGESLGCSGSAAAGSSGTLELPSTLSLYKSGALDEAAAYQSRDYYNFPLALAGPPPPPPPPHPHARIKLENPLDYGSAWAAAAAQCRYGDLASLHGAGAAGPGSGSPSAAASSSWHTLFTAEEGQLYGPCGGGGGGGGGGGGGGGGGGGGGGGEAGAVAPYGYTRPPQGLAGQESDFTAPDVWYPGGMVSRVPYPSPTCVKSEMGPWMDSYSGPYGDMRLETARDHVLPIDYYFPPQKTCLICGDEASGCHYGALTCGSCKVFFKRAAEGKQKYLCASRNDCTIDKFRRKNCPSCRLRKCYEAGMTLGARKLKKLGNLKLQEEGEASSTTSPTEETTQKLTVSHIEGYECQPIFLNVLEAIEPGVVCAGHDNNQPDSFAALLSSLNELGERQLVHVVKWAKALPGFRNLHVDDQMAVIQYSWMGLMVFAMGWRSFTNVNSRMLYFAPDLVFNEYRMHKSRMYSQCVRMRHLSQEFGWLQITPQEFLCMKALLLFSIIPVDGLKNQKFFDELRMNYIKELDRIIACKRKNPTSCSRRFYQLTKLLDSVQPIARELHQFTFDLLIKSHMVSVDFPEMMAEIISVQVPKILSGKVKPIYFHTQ
Bile acid receptor (Homo sapiens), sequence (Q96RI1 whole entry, looked up, the tested form may be a part): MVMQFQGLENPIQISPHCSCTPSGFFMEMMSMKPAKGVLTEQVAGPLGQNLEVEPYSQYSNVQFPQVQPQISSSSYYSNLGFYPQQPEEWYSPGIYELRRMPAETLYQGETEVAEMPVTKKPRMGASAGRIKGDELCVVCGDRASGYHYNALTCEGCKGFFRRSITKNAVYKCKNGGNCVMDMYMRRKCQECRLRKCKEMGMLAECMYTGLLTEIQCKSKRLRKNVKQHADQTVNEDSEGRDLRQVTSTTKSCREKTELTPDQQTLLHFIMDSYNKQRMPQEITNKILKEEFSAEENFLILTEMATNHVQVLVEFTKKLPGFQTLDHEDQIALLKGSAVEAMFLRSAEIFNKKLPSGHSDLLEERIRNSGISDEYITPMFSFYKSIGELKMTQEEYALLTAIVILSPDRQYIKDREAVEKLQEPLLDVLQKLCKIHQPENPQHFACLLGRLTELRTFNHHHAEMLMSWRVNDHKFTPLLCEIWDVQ
Peroxisome proliferator-activated receptor gamma (Homo sapiens), sequence (P37231 whole entry, looked up, the tested form may be a part): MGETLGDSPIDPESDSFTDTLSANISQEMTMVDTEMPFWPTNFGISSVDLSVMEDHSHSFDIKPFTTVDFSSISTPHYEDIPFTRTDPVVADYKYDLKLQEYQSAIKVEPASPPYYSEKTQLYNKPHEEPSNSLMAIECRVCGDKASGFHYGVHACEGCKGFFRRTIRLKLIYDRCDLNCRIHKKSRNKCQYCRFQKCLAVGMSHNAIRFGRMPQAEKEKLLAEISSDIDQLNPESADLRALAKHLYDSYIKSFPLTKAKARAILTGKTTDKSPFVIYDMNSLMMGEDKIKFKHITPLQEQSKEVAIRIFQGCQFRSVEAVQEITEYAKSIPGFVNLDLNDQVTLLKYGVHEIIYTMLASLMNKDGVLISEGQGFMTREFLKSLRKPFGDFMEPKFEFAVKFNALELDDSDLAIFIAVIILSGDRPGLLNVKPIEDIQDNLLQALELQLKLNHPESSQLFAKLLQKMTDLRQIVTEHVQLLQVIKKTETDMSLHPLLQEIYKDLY
Retinoic acid receptor RXR-alpha (Homo sapiens), sequence (P19793 whole entry, looked up, the tested form may be a part): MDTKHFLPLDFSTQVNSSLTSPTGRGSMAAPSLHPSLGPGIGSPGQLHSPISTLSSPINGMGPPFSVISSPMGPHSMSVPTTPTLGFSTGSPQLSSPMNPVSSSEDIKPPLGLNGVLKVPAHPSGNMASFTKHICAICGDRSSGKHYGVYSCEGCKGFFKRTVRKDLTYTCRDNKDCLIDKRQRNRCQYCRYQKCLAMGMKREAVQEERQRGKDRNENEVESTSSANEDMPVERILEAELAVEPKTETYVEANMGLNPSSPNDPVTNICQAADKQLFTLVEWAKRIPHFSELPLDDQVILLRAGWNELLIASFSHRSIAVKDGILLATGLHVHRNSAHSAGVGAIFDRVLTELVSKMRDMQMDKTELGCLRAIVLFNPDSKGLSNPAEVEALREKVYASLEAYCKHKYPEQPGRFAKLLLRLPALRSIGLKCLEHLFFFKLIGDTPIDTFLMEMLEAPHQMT
Estrogen receptor beta (Homo sapiens), sequence (Q92731 whole entry, looked up, the tested form may be a part): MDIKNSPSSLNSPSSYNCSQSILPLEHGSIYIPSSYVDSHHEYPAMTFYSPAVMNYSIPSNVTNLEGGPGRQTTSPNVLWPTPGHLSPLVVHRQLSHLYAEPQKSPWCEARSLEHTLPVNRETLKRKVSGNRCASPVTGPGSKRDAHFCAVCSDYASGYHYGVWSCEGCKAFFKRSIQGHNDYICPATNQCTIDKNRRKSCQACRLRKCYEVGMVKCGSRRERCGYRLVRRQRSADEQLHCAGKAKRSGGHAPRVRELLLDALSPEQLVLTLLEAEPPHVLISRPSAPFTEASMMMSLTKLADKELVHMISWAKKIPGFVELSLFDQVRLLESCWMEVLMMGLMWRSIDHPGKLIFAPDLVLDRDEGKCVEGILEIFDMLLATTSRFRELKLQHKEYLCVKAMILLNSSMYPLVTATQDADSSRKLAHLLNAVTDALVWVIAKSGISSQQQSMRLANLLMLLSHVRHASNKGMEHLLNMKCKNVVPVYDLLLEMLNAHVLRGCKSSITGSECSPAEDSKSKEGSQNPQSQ
Estrogen receptor (Homo sapiens), sequence (P03372 whole entry, looked up): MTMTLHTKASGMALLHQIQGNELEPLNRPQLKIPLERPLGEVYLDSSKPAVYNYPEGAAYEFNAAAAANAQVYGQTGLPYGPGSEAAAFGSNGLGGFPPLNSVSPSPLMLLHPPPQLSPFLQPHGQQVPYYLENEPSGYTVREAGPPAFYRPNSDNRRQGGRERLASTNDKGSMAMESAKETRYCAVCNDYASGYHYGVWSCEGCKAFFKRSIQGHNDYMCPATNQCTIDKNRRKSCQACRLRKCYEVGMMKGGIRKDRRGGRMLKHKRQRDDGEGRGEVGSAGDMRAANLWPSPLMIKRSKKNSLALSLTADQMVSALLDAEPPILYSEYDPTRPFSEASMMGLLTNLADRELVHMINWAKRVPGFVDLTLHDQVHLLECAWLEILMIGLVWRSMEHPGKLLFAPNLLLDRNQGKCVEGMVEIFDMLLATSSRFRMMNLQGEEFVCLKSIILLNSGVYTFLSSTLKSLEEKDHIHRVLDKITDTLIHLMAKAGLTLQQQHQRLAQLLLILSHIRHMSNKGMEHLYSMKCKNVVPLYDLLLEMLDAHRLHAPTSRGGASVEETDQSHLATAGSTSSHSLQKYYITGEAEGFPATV
human Norepinephrine Transporter (NET), SLC6A2 (gene 6530), sequence (P23975 whole entry, looked up): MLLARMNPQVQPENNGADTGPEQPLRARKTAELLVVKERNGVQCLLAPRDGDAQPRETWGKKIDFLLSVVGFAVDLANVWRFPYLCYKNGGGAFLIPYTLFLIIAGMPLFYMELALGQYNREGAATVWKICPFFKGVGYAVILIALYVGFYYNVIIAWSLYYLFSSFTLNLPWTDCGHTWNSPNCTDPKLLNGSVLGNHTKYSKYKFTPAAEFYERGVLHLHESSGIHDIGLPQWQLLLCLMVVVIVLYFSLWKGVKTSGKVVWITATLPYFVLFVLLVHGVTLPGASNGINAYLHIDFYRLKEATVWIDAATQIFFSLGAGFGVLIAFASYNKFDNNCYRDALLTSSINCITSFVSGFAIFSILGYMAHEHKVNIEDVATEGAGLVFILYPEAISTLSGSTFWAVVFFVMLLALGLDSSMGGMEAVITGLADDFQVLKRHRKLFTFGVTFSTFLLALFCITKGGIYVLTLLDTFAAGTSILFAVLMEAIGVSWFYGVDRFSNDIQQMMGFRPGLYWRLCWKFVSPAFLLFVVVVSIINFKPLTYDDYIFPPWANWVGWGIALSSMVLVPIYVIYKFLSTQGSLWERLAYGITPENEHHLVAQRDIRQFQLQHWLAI

`CCNc1ccccc1`: the compound was called inactive in assay [1], in assay [2], in assay [3], in assay [4], in [5] and in assay [6]. In addition, the compound was classed as inactive in assay [7] and in assay [8].
As to `CC(C)=CCCC(C)CCO` (stereo unspecified), the compound was called inactive in assay [1], in assay [2], in assay [9], in assay [6], in assay [7] and in [8].
In the case of `CC(C)CCCCCCOC(=O)c1ccc(C(=O)OCCCCCCC(C)C)c(C(=O)OCCCCCCC(C)C)c1`, the result in [2], in assay [6], in assay [7] and in assay [8] was inactive.
`CC(C)=CCC/C(C)=C\CO`: the compound was called inactive in assay [1], in [3], in assay [4], in assay [6], in [7] and in [8].
Turning to `COC(=O)c1c(Cl)c(Cl)c(C(=O)OC)c(Cl)c1Cl`, the result in [9], in [4], in assay [5], in assay [6], in assay [7] and in [8] was inactive. Moreover, the result in assay [10], in assay [11], in assay [12] and in [13] was inactive. Also, the AC50 in assay [3] is 72.2 µM (active); in assay [5], 68.6 µM (active).
Consider `O=C(CCCCCCCCc1cccnc1)N1CCC(C=C(c2ccccc2)c2ccccc2)CC1`, for which the compound was classed as inactive in assay [1], in assay [5], in [7] and in assay [8]. For the same compound, in assay [6], the AC50 is 12 µM (active).
On to `CC(C)CC(C)(O)C#CC(C)(O)CC(C)C` (stereo unspecified), for which the call in assay [2], in assay [5], in [7], in [8], in assay [11] and in assay [12] was inactive. In addition, in [13], the compound was called inactive. The half-maximal activity concentration (AC50) in [10] was 68.2 µM (active).
Take `Cn1cnc([N+](=O)[O-])c1Sc1ncnc2nc[nH]c12`: the result in assay [2], in assay [9], in assay [6], in assay [7] and in assay [8] was inactive.
Turning to `O=c1n(CC2CO2)c(=O)n(CC2CO2)c(=O)n1CC1CO1` (stereo unspecified), the compound was classed as inactive in [2], in [9], in [6], in assay [7] and in assay [8].
Consider `O=C(O)c1cccc(N(Cc2cccnc2)c2ccc(OC(F)F)c(OC(F)F)c2)c1`, for which the result in assay [1], in assay [7], in [8], in [11] and in [14] was inactive. For the same compound, the AC50 is 32.4 µM (active) in assay [6] and 7.82 µM (active) in [12].
Take `NC(=O)NO`: the call in assay [2], in [5] and in assay [6] was inactive.
With `O=C1CCC(N2C(=O)c3ccccc3C2=O)C(=O)N1` (stereo unspecified), the outcome in assay [15], in [5], in assay [6], in assay [7] and in [8] was inactive.
With `Clc1nc(Cl)c(Cl)c(Cl)c1Cl`, the result in [2], in assay [6], in assay [7] and in assay [8] was inactive.
In the case of `CC(O)CN(CCN(CC(C)O)CC(C)O)CC(C)O` (stereo unspecified), the outcome in assay [2], in assay [4], in [6], in assay [7] and in assay [8] was inactive.
As for `CN(C)c1ccc(N=NS(=O)(=O)O)cc1`, the result in [1] and in assay [5] was inactive.
As to `Nc1nc2ncc(CNc3ccc(C(=O)N[C@@H](CCC(=O)O)C(=O)O)cc3)nc2c(=O)[nH]1`, the compound was classed as inactive in [1], in assay [5], in assay [6], in assay [7] and in assay [8].
As to `CCCCC(CC)COC(=O)c1ccc(C(=O)OCC(CC)CCCC)cc1` (stereo unspecified), the outcome in assay [1], in assay [3], in assay [6], in assay [7] and in assay [8] was inactive.
Regarding `COC(=O)CC(=O)OC`, the result in [2], in assay [9], in [6], in assay [7] and in assay [8] was inactive.
Consider `Cc1ccc(O)cc1`, for which the compound was called inactive in assay [1], in assay [3], in [4], in assay [5], in assay [6] and in [7]. Besides, the compound was called inactive in assay [8], in assay [10], in [11], in assay [12], in assay [14] and in [13].
In the case of `O=P(OC(CCl)CCl)(OC(CCl)CCl)OC(CCl)CCl`, the compound was called inactive in [2], in assay [9], in assay [6], in [7] and in assay [8].
Regarding `CCCCC(CC)COC(=O)CCCCCCCCC(=O)OCC(CC)CCCC` (stereo unspecified), the compound was classed as inactive in assay [9], in assay [3], in assay [4], in assay [6], in [7] and in assay [8].
On to `CC(C)(O)c1coc(S(=O)(=O)NC(=O)Nc2c3c(cc4c2CCC4)CCC3)c1`, for which the outcome in [2], in assay [3], in [5], in assay [6], in assay [7] and in assay [8] was inactive. Besides, the compound was classed as inactive in [10], in [11] and in assay [13]. The AC50 in assay [12] was 10.4 µM (active).
Regarding `CCCCCCCCCCCCCCCO`, the compound was classed as inactive in assay [3], in assay [5], in assay [6], in assay [7], in assay [8] and in [11]. Moreover, the compound was called inactive in [12].
`Cc1ccc(C)c(O)c1`: the result in [3], in [4], in assay [5], in [6], in assay [7] and in [8] was inactive.

The values above are taken from PubChem BioAssay (EPA / NIEHS).
